Entries with a potency or affinity are not part of this list.

The first experiment relates to Klebsiella pneumoniae. The settings on record: Concentration 20 uM; ASSAY_TEST Inhibition of Bacterial Growth; detection method Absorption (OD600); MEDIA CAMHB; plate type 384well; NBS; CORNING #3640; time 18 hr.
As for `CC(NC(C)(C)C)C(=O)c1cccc(Cl)c1.Cl` (stereo not drawn) [BUPROPION HYDROCHLORIDE], the Inhibition was found to be 2.52%.

On to `Br.CN1[C@@H]2CC(OC(=O)[C@H](CO)c3ccccc3)C[C@H]1[C@@H]1O[C@@H]12.O.O.O` (stereo partly drawn), for which the Inhibition turned out to be 13.1%.

Turning to `Cl.FC(F)(F)c1cccc(N2CCNCC2)c1` [N- (3-TRIFLUOROMETHYLPHENYL)PIPERAZINE HYDROCHLORIDE (TFMPP)], the Inhibition was determined as 6.51%.

For `CC(COc1ccccc1)N(CCCl)Cc1ccccc1.Cl` (stereo not drawn) [PHENOXYBENZAMINE HYDROCHLORIDE], the Inhibition is 17.18%.

Turning to `CC(C)NCC(O)c1ccc(O)c(O)c1.Cl` (stereo not drawn) [ISOPROTERENOL HYDROCHLORIDE], the Inhibition worked out at 6.57%.

Consider `C[C@]12CC[C@H](O)CC1=CC[C@@H]1[C@@H]2CC[C@@]2(C)[C@H]1CC[C@]2(C)O` [METHANDRIOL], for which the Inhibition came out at 9.75%.

For `CC[C@@H](C(N)=O)N1CCCC1=O`, the Inhibition stood at 13.35%.

For the molecule `CCOC(=O)C1(c2ccccc2)CCN(CCC(C#N)(c2ccccc2)c2ccccc2)CC1.Cl` [DIPHENOXYLATE HYDROCHLORIDE], the Inhibition is listed as 2.24%.

With `CCOC(=O)C1=C(COCCN)NC(C)=C(C(=O)OC)C1c1ccccc1Cl` (stereo not drawn) [AMLODIPINE], the Inhibition was 0.34%.

Consider `O=C(O)CCCc1ccc(N(CCCl)CCCl)cc1` [CHLORAMBUCIL], for which the Inhibition is 9.18%.

As to `Cc1c(OCC(F)(F)F)ccnc1C[S+]([O-])c1nc2ccccc2[nH]1` (stereo not drawn) [LANSOPRAZOLE], the Inhibition was determined as 7.47%.

On to `Cc1ccnc2c1NC(=O)c1cccnc1N2C1CC1` [NEVIRAPINE], for which the Inhibition is reported as 10.08%.

`CNC(=O)Oc1ccc2c(c1)[C@]1(C)CCN(C)C1N2C.CNC(=O)Oc1ccc2c(c1)[C@]1(C)CCN(C)C1N2C.O=S(=O)(O)O` (stereo partly drawn): the Inhibition amounted to 13.28%.

For the molecule `Cl.N=C(N)NC(=O)c1nc(Cl)c(N)nc1N.O.O` [AMILORIDE HYDROCHLORIDE], the Inhibition amounted to 12.19%.

Regarding `Cl.Oc1ccc2c3c1OC1C(O)CC[C@@]4(O)[C@@H](C2)N(CC2CCC2)CC[C@]314` (stereo partly drawn), the Inhibition is recorded as 8.11%.

On to `CN1[C@@H]2CC[C@H]1CC(OC(=O)C(CO)c1ccccc1)C2` (stereo partly drawn), for which the Inhibition is recorded as 9.61%.

On to `C[C@]12CCC(=O)C=C1CC[C@@H]1[C@@H]2CC[C@@]2(C)[C@H]1CC[C@]2(C)O` [METHYLTESTOSTERONE], for which the Inhibition came out at 12.33%.

Consider `Cl.O=C1CC[C@@]2(O)[C@H]3Cc4ccc(O)c5c4[C@@]2(CCN3CC2CC2)[C@H]1O5` [NALTREXONE HYDROCHLORIDE], for which the Inhibition came to 13%.

With `Cl.O=C1c2cccc3c2[C@H](CCC3)CN1[C@@H]1CN2CCC1CC2` [PALONOSETRON HYDROCHLORIDE], the Inhibition worked out at 8.73%.

Consider `COC(=O)C1=C(C)NC(C)=C(C(=O)OC)C1c1ccccc1[N+](=O)[O-]` [NIFEDIPINE], for which the Inhibition amounted to 22.28%.

Consider `NC(=O)C[S+]([O-])C(c1ccccc1)c1ccccc1` (stereo not drawn) [MODAFINIL], for which the Inhibition is reported as 7.6%.

Consider `NC(=O)OCCCc1ccccc1` [PHENPROBAMATE], for which the Inhibition was 12.49%.

For `COc1cc([C@@H]2c3cc4c(cc3[C@H](O)[C@H]3COC(=O)[C@H]23)OCO4)cc(OC)c1OC` [PODOFILOX], the Inhibition is on record as 15.68%.

Take `C[C@]12CC(C=O)=C(O)C[C@@H]1CC[C@@H]1[C@@H]2CC[C@@]2(C)[C@H]1CC[C@]2(C)O`: the Inhibition is 6.07%.

In the case of `C#CCN(C)[C@H](C)Cc1ccccc1.Cl` [SELEGILINE HYDROCHLORIDE], the Inhibition is given as 8.65%.

`O=C(O[C@@H]1Cc2c(O)cc(O)cc2O[C@@H]1c1cc(O)c(O)c(O)c1)c1cc(O)c(O)c(O)c1` [EPIGALOCATECHIN GALLATE]: the Inhibition is recorded as 17.83%.

Take `Brc1c(NC2=NCCN2)ccc2nccnc12` [BRIMONIDINE]: the Inhibition is 7.83%.

For `CC[C@@H]1/C=C/C=C/C[C@H](C)[C@@H](O)[C@](C)(O)C(=O)[C@H](C)[C@@H](O)[C@H](C)C(=O)[C@H](C)[C@@H](O)[C@H](C)/C=C/C(=O)O[C@H]2[C@@H](C)[C@@H](CC1)O[C@@]1(CC[C@@H](C)[C@@H](C[C@H](C)O)O1)[C@@H]2C`, the Inhibition is given as 17.55%.

`COc1cc(-c2ccc(=O)[nH]n2)ccc1OC(F)F` [ZARDAVERINE]: the Inhibition was 6.98%.

Consider `CC(C)c1cccc(C(C)C)c1O` [PROPOFOL], for which the Inhibition is 12.14%.

Take `CN1[C@@H]2CC[C@H]1C[C@@H](OC(=O)c1c[nH]c3ccccc13)C2.Cl`: the Inhibition stood at 15.9%.

For the molecule `COc1ccc2[nH]cc(CCN)c2c1` [5-METHOXYTRYPTAMINE], the Inhibition is on record as 5.41%.

Consider `CCOC(=O)c1ncn2c1CN(C)C(=O)c1cc(F)ccc1-2` [FLUMAZENIL], for which the Inhibition is -2%.

Turning to `c1ccc(Cn2ccnc2)cc1`, the Inhibition is 8.34%.

Another experiment concerns Candida albicans. As to conditions: 20 µM.
In the case of `CC(NC(C)(C)C)C(=O)c1cccc(Cl)c1.Cl` (stereo not drawn) [BUPROPION HYDROCHLORIDE], the Inhibition is 4.99%.

As for `Br.CN1[C@@H]2CC(OC(=O)[C@H](CO)c3ccccc3)C[C@H]1[C@@H]1O[C@@H]12.O.O.O` (stereo partly drawn), the Inhibition came to 2.39%.

Turning to `Cl.FC(F)(F)c1cccc(N2CCNCC2)c1` [N- (3-TRIFLUOROMETHYLPHENYL)PIPERAZINE HYDROCHLORIDE (TFMPP)], the Inhibition turned out to be 4.36%.

In the case of `CC(COc1ccccc1)N(CCCl)Cc1ccccc1.Cl` (stereo not drawn) [PHENOXYBENZAMINE HYDROCHLORIDE], the Inhibition is 4.97%.

For `CC(C)NCC(O)c1ccc(O)c(O)c1.Cl` (stereo not drawn) [ISOPROTERENOL HYDROCHLORIDE], the Inhibition came to 2.42%.

For `C[C@]12CC[C@H](O)CC1=CC[C@@H]1[C@@H]2CC[C@@]2(C)[C@H]1CC[C@]2(C)O` [METHANDRIOL], the Inhibition was found to be 4.69%.

As for `CC[C@@H](C(N)=O)N1CCCC1=O`, the Inhibition turned out to be 2.36%.

As for `CCOC(=O)C1(c2ccccc2)CCN(CCC(C#N)(c2ccccc2)c2ccccc2)CC1.Cl` [DIPHENOXYLATE HYDROCHLORIDE], the Inhibition stood at 4.81%.

Turning to `CCOC(=O)C1=C(COCCN)NC(C)=C(C(=O)OC)C1c1ccccc1Cl` (stereo not drawn) [AMLODIPINE], the Inhibition turned out to be 4.94%.

As to `O=C(O)CCCc1ccc(N(CCCl)CCCl)cc1` [CHLORAMBUCIL], the Inhibition was 2.65%.

As for `Cc1c(OCC(F)(F)F)ccnc1C[S+]([O-])c1nc2ccccc2[nH]1` (stereo not drawn) [LANSOPRAZOLE], the Inhibition was 9.31%.

In the case of `Cc1ccnc2c1NC(=O)c1cccnc1N2C1CC1` [NEVIRAPINE], the Inhibition was determined as 2.39%.

`CNC(=O)Oc1ccc2c(c1)[C@]1(C)CCN(C)C1N2C.CNC(=O)Oc1ccc2c(c1)[C@]1(C)CCN(C)C1N2C.O=S(=O)(O)O` (stereo partly drawn): the Inhibition turned out to be 2.24%.

`Cl.N=C(N)NC(=O)c1nc(Cl)c(N)nc1N.O.O` [AMILORIDE HYDROCHLORIDE]: the Inhibition is 4.98%.

As for `Cl.Oc1ccc2c3c1OC1C(O)CC[C@@]4(O)[C@@H](C2)N(CC2CCC2)CC[C@]314` (stereo partly drawn), the Inhibition was 2.98%.

Consider `CN1[C@@H]2CC[C@H]1CC(OC(=O)C(CO)c1ccccc1)C2` (stereo partly drawn), for which the Inhibition came to 0.86%.

On to `C[C@]12CCC(=O)C=C1CC[C@@H]1[C@@H]2CC[C@@]2(C)[C@H]1CC[C@]2(C)O` [METHYLTESTOSTERONE], for which the Inhibition worked out at 4.22%.

`Cl.O=C1CC[C@@]2(O)[C@H]3Cc4ccc(O)c5c4[C@@]2(CCN3CC2CC2)[C@H]1O5` [NALTREXONE HYDROCHLORIDE]: the Inhibition was 3.06%.

Consider `Cl.O=C1c2cccc3c2[C@H](CCC3)CN1[C@@H]1CN2CCC1CC2` [PALONOSETRON HYDROCHLORIDE], for which the Inhibition is 2.55%.

On to `COC(=O)C1=C(C)NC(C)=C(C(=O)OC)C1c1ccccc1[N+](=O)[O-]` [NIFEDIPINE], for which the Inhibition was 4.72%.

For `NC(=O)C[S+]([O-])C(c1ccccc1)c1ccccc1` (stereo not drawn) [MODAFINIL], the Inhibition came out at 2.96%.

Turning to `NC(=O)OCCCc1ccccc1` [PHENPROBAMATE], the Inhibition was 3.16%.

`COc1cc([C@@H]2c3cc4c(cc3[C@H](O)[C@H]3COC(=O)[C@H]23)OCO4)cc(OC)c1OC` [PODOFILOX]: the Inhibition amounted to 0.66%.

On to `C[C@]12CC(C=O)=C(O)C[C@@H]1CC[C@@H]1[C@@H]2CC[C@@]2(C)[C@H]1CC[C@]2(C)O`, for which the Inhibition was 6.85%.

In the case of `C#CCN(C)[C@H](C)Cc1ccccc1.Cl` [SELEGILINE HYDROCHLORIDE], the Inhibition is 4.68%.

Consider `O=C(O[C@@H]1Cc2c(O)cc(O)cc2O[C@@H]1c1cc(O)c(O)c(O)c1)c1cc(O)c(O)c(O)c1` [EPIGALOCATECHIN GALLATE], for which the Inhibition came out at 3.47%.

For the molecule `Brc1c(NC2=NCCN2)ccc2nccnc12` [BRIMONIDINE], the Inhibition was found to be 3.99%.

Take `CC[C@@H]1/C=C/C=C/C[C@H](C)[C@@H](O)[C@](C)(O)C(=O)[C@H](C)[C@@H](O)[C@H](C)C(=O)[C@H](C)[C@@H](O)[C@H](C)/C=C/C(=O)O[C@H]2[C@@H](C)[C@@H](CC1)O[C@@]1(CC[C@@H](C)[C@@H](C[C@H](C)O)O1)[C@@H]2C`: the Inhibition is 5.45%.

For `COc1cc(-c2ccc(=O)[nH]n2)ccc1OC(F)F` [ZARDAVERINE], the Inhibition worked out at 1.79%.

Take `CC(C)c1cccc(C(C)C)c1O` [PROPOFOL]: the Inhibition is 2.62%.

With `CN1[C@@H]2CC[C@H]1C[C@@H](OC(=O)c1c[nH]c3ccccc13)C2.Cl`, the Inhibition is 3.12%.

On to `COc1ccc2[nH]cc(CCN)c2c1` [5-METHOXYTRYPTAMINE], for which the Inhibition turned out to be 3.97%.

In the case of `CCOC(=O)c1ncn2c1CN(C)C(=O)c1cc(F)ccc1-2` [FLUMAZENIL], the Inhibition was 0.3%.

Turning to `c1ccc(Cn2ccnc2)cc1`, the Inhibition was determined as 2.99%.

By Inhibition is commonly meant the change of the read-out against control, counted positive when it falls.

The record behind these values is ChEMBL document CHEMBL4513141, “CO-ADD screening of NIH (USA) - Clinical Collection” (2021).
